Records with an inconclusive call do not appear. Entries that show only a call come without a potency. Calls of active or inactive are those of the source. Calls come from the whole dose curve; as a rule, active = well fitted curve in the direction sought with a large enough effect; inconclusive = small, poorly fitted or top-dose-only effect, or another doubt; inactive = no such curve, though single readings can be large; an effect the other way counts as inactive or inconclusive.
What was measured:
[1] = target: Aldehyde dehydrogenase, mitochondrial (Homo sapiens) (UniProt P05091); assay: qHTS for Inhibitors of the Aldehyde Dehydrogenase Family (ALDH2) Primary screen (AID 2061308); details: ALDH2 enzyme inhibition qHTS, 1536-well; series mostly up to 56 µM; note: nearly all actives have a fitted effect of over 55% in size
[2] = target: Retinaldehyde dehydrogenase 3 (Homo sapiens) (UniProt P47895); assay: qHTS for Inhibitors of the Aldehyde Dehydrogenase Family (ALDH1A3) Primary screen (AID 2061315); details: ALDH inhibition qHTS; series mostly up to 56 µM

SMILES	Potency [1]	Potency [2]
Cn1c(=O)c2c(nc(CN3CCN(C(=O)C4CC4)CC3)n2Cc2cccc(F)c2)n(C)c1=O	inactive	inactive
CC1=C(C(=O)Nc2nc3ccccc3s2)C(c2nn(C)cc2Cl)N=C(Nc2nc3ccccc3o2)N1 (stereo not given)	inactive	inactive
CC(=O)Nc1cccc(S(=O)(=O)N2CCN(S(=O)(=O)c3c(F)cccc3F)CC2)c1	inactive	inactive
O=S(=O)(NCC1CC1)c1ccc(Nc2nccc(N3CCCc4cc(O)ccc43)n2)cc1	inactive	inactive
Cc1ccc(S(=O)(=O)Nc2cc(F)c(F)cc2C(=O)Nc2nc(-c3ccccc3)cs2)cc1	inactive	inactive
CCCCC1CCC(C(=O)Nc2ccc(S(=O)(=O)Nc3cc(C)on3)cc2)CC1 (stereo not given)	inactive	inactive
O=C1c2ccccc2C(=O)N1Cc1ccccc1	inactive	inactive
CC(=O)Nc1ccccc1NC(=O)c1cnn2c(C)cc(C)nc12	inactive	inactive
O=C1c2ccccc2C(=O)N1c1noc2ccccc12	inactive	inactive
CC1(C)CCCC2(C)C1C(OC(=O)/C=C/C=C/C=O)C=C1COC(=O)C12O (stereo not given)	inactive	inactive
COc1cc2nc(Nc3ccccc3)nc(NC3CC3)c2cc1OC	inactive	inactive
COc1ccc(C(=O)Nc2ccc(-c3nc4ccccc4[nH]3)cc2)cc1F	inactive	inactive
Cc1cc2c(s1)c1cnn(Cc3c(F)ccc(F)c3Cl)c(=O)c1n2C	inactive	inactive
O=C(O)c1ccc(-c2ccc3ncnc(NCCc4cnc[nH]4)c3c2)o1	inactive	inactive
O=C1Cc2cc(S(=O)(=O)N3CCN(c4ccc(CO)cc4)CC3)ccc2N1	inactive	inactive
CN(C)c1ccc(-c2ccc(=O)n(CC(=O)NCCc3ccccc3)n2)cc1	inactive	inactive
Cc1cccc(-n2cnc3cc(C(=O)N4CCCCC4)ccc32)c1	inactive	inactive
O=C(Nc1ccc(Br)c(Br)c1)Nc1nnc(-c2cccnc2)s1	inactive	inactive
COc1cccc(C2c3c(ncn(-c4cccc(C#N)c4)c3=N)Oc3ccc4ccccc4c32)c1 (stereo not given)	inactive	inactive
O=C(Nc1ncc([S+](=O)([O-])N2CCOCC2)s1)c1cccc(Br)c1	inactive	inactive

SMILES	Potency [1]	Potency [2]
CC(=O)Nc1sc2c(c1-c1ccc(-c3nn[nH]n3)cc1)CCNC2	inactive	inactive
Oc1c(C(Nc2ccccn2)c2ccccc2)cc(Cl)c2cccnc12 (stereo not given)	inactive	inactive
CCCn1c(C)nc2c(NCCCN(CC)CC)nc(C)nc21	inactive	inactive
CN(CCC1CCCO1)c1ncnc2ccc(-c3ccc4c(c3)OCO4)cc12 (stereo not given)	inactive	inactive
Cc1ccc(-c2c(C(=O)CF)n(CCCO)c3ncnc(N)c23)cc1	inactive	inactive
COc1ccccc1S(=O)(=O)Nc1cnccc1C(=O)Nc1nc(-c2ccccc2)cs1	inactive	inactive
Cc1cc(C)nc(NC(=S)N2CCN(c3cccc(Cl)c3Cl)CC2)c1	inactive	inactive
Cc1cc2c(s1)c1cnn(Cc3c(F)c(F)c(C)c(F)c3F)c(=O)c1n2C	inactive	inactive
CC(=O)NCc1cc(Cl)c2cccnc2c1O	inactive	inactive
COc1c(Cl)cccc1NC(=O)c1c(NC(=O)Cc2ccccc2)sc2c1CCCC2	inactive	inactive
O=[S+]([O-])(c1ccc(-c2ccccc2)cc1)N1CCN([S+](=O)([O-])c2ccc3c(c2)OCCO3)CC1	inactive	inactive
Cc1cc(N[S+](=O)([O-])c2ccc(NC(=O)Cc3ccc(C(F)(F)F)c(F)c3)cc2)no1	inactive	inactive
CC(=O)Nc1sc2c(c1-c1ccccc1F)CCNC2	inactive	inactive
CN(C)CCCCC(=O)Nc1ccc(NC(=S)NC(=O)c2ccc(C(C)(C)C)cc2)cc1	inactive	inactive
CCCCN(C)C(=O)Cn1nc(-c2ccc(OC)cc2)ccc1=O	inactive	inactive
CC1(C)C[C@@H]2C[C@@](C)(CN2S(=O)(=O)c2ccc(C(=O)Nc3ccc(Cl)c(S(=O)(=O)N4CCOCC4)c3)cc2)C1	inactive	inactive
Cc1cc2c(s1)c1cnn(Cc3cccc(C)c3F)c(=O)c1n2C	inactive	inactive
Cc1cccc(CNc2ncnc3ccc(-c4ccoc4)cc23)c1	inactive	inactive
Cn1c2cc(B(O)O)sc2c2cnn(Cc3ccc(F)cc3F)c(=O)c21	inactive	inactive
CCN1CCCC1Cn1c(-c2ccccc2)nc2c(N3CCOCC3)nc(C)nc21 (stereo not given)	inactive	inactive

Source: PubChem BioAssay (NCATS)
